LmPK inhibitor: LmPK (Leishmania mexicana) enzyme inhibition; Q27686; purified LmPK, Kinase-Glo ATP luminescence, 1 h; Potency, µM (titrated, usually from 57.5 µM), inactives show top-dose activity change, negative = inhibition, most hits filed as inhibitors; 290,000 tested, 0.37% active; AID 1721; further: potency means the concentration at half of the fitted maximal effect; on the % scale 0 is the no-effect control and ±100 the full control effect
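Purified LmPK (0.1 nM) converted ADP (0.1 mM) to ATP with PEP (0.5 mM) in imidazole buffer pH 7.2 with KCl and MgCl2, 1 h at room temperature. ATP was read by Kinase-Glo luminescence; data normalized to uninhibited and no-enzyme controls.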
Cycloheximide cs: counter-screen hit for Shiga toxin inhibitors, cycloheximide; AID 2314; max response, %; cell reporter, cycloheximide protein synthesis inhibition counterscreen; 300,000 tested, 12% active; in the data active means max response mostly above about 13%, no sharp cut-off; inactive means mostly below about 14%; further: read at 38.3 µM for the half of the compounds with a filed dose; 0% is about no effect
Sm TGR block: blocks Schistosoma mansoni thioredoxin glutathione reductase. Q962Y6. purified TGR, DTNB reduction, TNB absorbance 405 nm. Potency, µM (doses to about 114 µM), inactives show top-dose activity change, negative = inhibition, most hits filed as inhibitors. 360,000 tested, 3% active; further: potency means the concentration at half of the fitted maximal effect; on the % scale 0 is the no-effect control and ±100 the full control effect; nearly all actives have a fitted effect of over 60% in size
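Kinetic colorimetric format: TGR-catalysed, NADPH-driven DTNB reduction monitored via TNB absorbance. Enzyme dispensed at 20 nM; compound exposure 15 min at room temperature before reaction start.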
Shiga toxin inh: Shiga toxin inhibition; 290,000 tested, 9.2% active; inhibition, % at 38.7 µM; Vero cells, Shiga toxin protein synthesis inhibition reporter; in the data active means inhibition mostly above about 28%, no sharp cut-off; inactive means mostly below about 43%; further: 0% is about no effect
TbPYK inhibitor: blocks Trypanosoma brucei pyruvate kinase; Q57TT1; TbPYK enzyme, Kinase-Glo Plus ATP luminescence, 45 min; Potency, µM (titrated, usually from 76.8 µM), for inactives: at the top dose activity, negative = inhibition, most hits filed as inhibitors; 410,000 tested, 0.12% active; AID 624173; further: potency means the concentration at half of the fitted maximal effect; on the % scale 0 is the no-effect control and ±100 the full control effect; nearly all actives have a fitted effect of over 50% in size
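ADP (130 uM final) triggers the TbPYK reaction after compound addition; incubation is 45 min at room temperature. Kinase-Glo Plus is then added and luminescence imaged. Normalized data are fitted to concentration-effect curves.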
FBPA Giardia inh: Giardia lamblia aldolase inhibition | A8B2U2 | purified Giardia FBPA | Potency, µM (titrated, usually from 59.6 µM), inactives show at the top dose activity, negative = inhibition, most hits filed as inhibitors | 290,000 tested, 0.71% active; further: potency means the concentration at half of the fitted maximal effect; on the % scale 0 is the no-effect control and ±100 the full control effect; nearly all actives have a fitted effect of over 55% in size
Target sequence (A8B2U2 whole entry, looked up): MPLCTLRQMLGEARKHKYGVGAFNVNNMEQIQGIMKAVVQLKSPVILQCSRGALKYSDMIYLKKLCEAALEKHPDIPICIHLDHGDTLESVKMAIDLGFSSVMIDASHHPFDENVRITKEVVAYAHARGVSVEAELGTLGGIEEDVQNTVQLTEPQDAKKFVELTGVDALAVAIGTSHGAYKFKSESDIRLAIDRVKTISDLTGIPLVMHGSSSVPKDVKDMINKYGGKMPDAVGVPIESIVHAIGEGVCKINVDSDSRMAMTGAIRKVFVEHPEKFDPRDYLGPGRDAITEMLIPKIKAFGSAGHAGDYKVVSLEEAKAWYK
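Giardia FBPA (40 nM reagent) was preincubated 10 min at RT with compound (up to 57.5 uM final), then substrate plus GAPDH/TPI/NAD/arsenate coupling system with diaphorase/resazurin was added; resorufin fluorescence (525/598 nm) was read after 20 min.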
Starred values were filed as active, the others as inactive; ? = inconclusive; nt = no result given; [ ] = another dose, or the depositor's remark. The entries come from a sample that favours hits as a whole. Unless noted, the call rests on the fitted dose curve; in most records, active means well fitted curve in the direction sought with a large enough effect; inconclusive means small, poorly fitted or top-dose-only effect, or another doubt; inactive means no such curve, though single readings can be large; an effect the other way counts as inactive or inconclusive.

SMILES | LmPK inhibitor | Cycloheximide cs | Sm TGR block | Shiga toxin inh | TbPYK inhibitor | FBPA Giardia inh
CCOC(=O)c1cc(-c2ccc(F)cc2)n(CCC(=O)Nc2cc(OC)cc(OC)c2)c1C | nt | nt | 10% | nt | 3%[15.4 µM] | nt
CC(=O)NC1=C(Nc2ccc(N(C)C)cc2)C(=O)c2ccccc2C1=O | -15% | 46* | ? | 116* | -10% | -28%
CC(=O)c1sc(NC(=O)c2ccccc2)nc1-c1ccccc1 | -9% | 57* | -19% | 96* | -2% | -23%
COc1ccc(N(C)C(=O)CCn2cnc3onc(-c4ccc(F)cc4)c3c2=O)c(OC)c1 | nt | nt | -2% | nt | 0% | nt
Cc1cccc(N=C2CCCC2C(=O)Nc2cccc(C)c2C)c1C (configuration not stated) | nt | nt | nt | nt | -4% | nt
O=C(NCc1ccco1)c1ccc(Oc2ccccc2)cc1 | 4% | 55* | ? | 76* | -4% | -19%
CCC(=O)N(Cc1ccco1)c1nc(C(=O)Nc2ccc(Cl)cc2)c(C)s1 | 0% | 33* | ? | 54* | -12% | -7%
O=C(NC(C1CC1)C1CC1)C1CCC(=O)N(CCCN2CCCC2=O)C1 (configuration not stated) | 0% | 17* | 3% | 13 | -6% | -6%
CCOC(=O)C1CCCN(C(=O)c2cc(C)n(C(C)(C)C)n2)CC1 (configuration not stated) | nt | nt | nt | nt | 1% | nt
Cc1ccccc1CSc1ncc(Cl)c(C(=O)Nc2nc3ccc(F)cc3s2)n1 | nt | nt | -6% | nt | -7% | nt
CCn1cc(Br)c(C(=O)NC(=S)Nc2ccc(C(=O)OC)cc2)n1 | 5% | 2 | 7% | 3 | -5% | -5%
Cc1ccc(-c2csc(N3CCC(C(N)=O)CC3)n2)cc1 | nt | nt | -3% | nt | -8% | nt
CCOc1ccc(OCC)c(C2C(C#N)=C(N)N(c3cccnc3)C3=C2C(=O)CC(C)(C)C3)c1 (configuration not stated) | -2% | 3 | 22µM* | 16 | 0% | -26%
Cc1[nH]c2ccccc2c1C(=O)/C=C\c1ccccc1Cl | -1% | 36* | -5% | 24* | 7% | -13%
C=CCOC(=O)c1cc(-c2ccc(/C=C3\C(=O)NC(=O)C(C#N)=C3C)o2)ccc1Cl | 13% | 2 | 7.9µM* | -4 | -11% | ?
N/C(=N\OC(=O)/C=C/c1ccccc1)c1cccnc1 | -13% | 32* | nt | 70* | 2% | 2%
CN(c1ccccc1)c1nc(N)c([N+](=O)[O-])c(N2CCCCC2)n1 | 5% | 32* | 6% | 61* | 2% | -5%
O=C(Oc1ccc(/C=N/NC(=O)c2ccco2)cc1)c1ccccc1 | nt | nt | -13% | nt | 1% | nt
COc1cc2c(cc1NC(=O)c1ccccc1F)CCCC2 | 1% | 50* | -3% | 93* | -6% | -1%
COc1cc(C(=O)Nc2ccc3nc(N4CCN(C)CC4)cc(C)c3c2)cc(OC)c1OC | -1% | 9 | -13% | 26 | 9% | 9%
O=C(CCNc1ccccc1)c1ccc2c(c1)OCO2 | -13% | 63* | 2.2µM* | 71* | 3% | 6%
C#CCn1c(=O)c2c(nc(/C=C/c3cccc(OC)c3)n2C)n(CCCO)c1=O | nt | -4 | nt | -4 | nt | 0%
COc1ccc(/C=C/C(=O)NC(=S)N2CCN(c3ccccn3)CC2)cc1 | 0% | 19* | 7% | 56* | -12% | -1%
Cc1ccc(/C=C/c2onc(C)c2S(=O)(=O)N2CCC(C(=O)NCc3ccc(OC(C)C)cc3)CC2)cc1 | nt | nt | -3% | nt | -6% | nt
Cc1nn(Cc2ccccc2)c(C)c1C(=O)OCC(=O)NCc1ccco1 | 5% | -2 | 4% | -5 | -2% | 6%
SMILES | LmPK inhibitor | Cycloheximide cs | Sm TGR block | Shiga toxin inh | TbPYK inhibitor | FBPA Giardia inh
COc1cccc(NC(=O)CSc2nc3c(oc4ccccc43)c(=O)n2Cc2ccco2)c1 | nt | nt | 4% | nt | -6% | nt
CCOC(=O)c1nn(-c2ccc(F)cc2)cc1O | 2%[11.5 µM] | 52* | -4% | 115* | -1% | -3%
O=C(OCc1nnc(-c2ccccc2)o1)c1cc(=O)c2ccccc2o1 | -12% | 26* | -2% | 36 | 1% | 7%
Cc1oc2ccccc2c1-c1cn2c(n1)SCC2 | -2% | 11* | -26% | 24 | -5% | 0%
COc1ccc(CCNC(=O)CCS(=O)(=O)c2ccc3c(c2)oc(=O)n3C)cc1OC | -6% | -2 | -2% | -5 | -3% | nt
CC(C)CCNC(=O)c1cc2c(s1)-c1ccccc1S(=O)(=O)C2 | 8% | 16* | 10% | 15 | -5% | 7%
CCOc1cc(/C=N/NC(=O)c2cccs2)ccc1OC(=O)N1CCOCC1 | -4% | 45* | -3% | 109* | 1% | 4%
COc1ccc(-n2cc(C(=O)N(C)c3cc(C)ccc3OC)c3ccccc3c2=O)cc1 | nt | nt | -7% | nt | -8% | nt
COc1ccc(-n2c(C)cc(C(=O)CSc3ccc(NC(C)=O)cc3)c2C)cc1 | 6% | 29* | -8% | 69* | -7% | 2%
NC(=O)CCn1c(=O)oc2ccccc21 | 2% | -3 | 0% | -13 | -10% | 0%
Nc1cc(=O)[nH]c(SCC(=O)N2CCC(Cc3ccccc3)CC2)n1 | nt | nt | 0% | nt | 3% | nt
Cc1ccc(-c2nc3ncccn3c2Nc2ccc3c(c2)OCO3)o1 | 3% | 20* | ? | 11 | -18% | -8%
CCc1cc(=O)n2c([nH]c3ccccc32)c1C#N | -19% | 44* | -17% | 42* | 2% | -25%
COc1ccc2[nH]cc(CCNc3ncncc3-c3ccc(C(=O)N(C)C)cc3)c2c1 | nt | nt | nt | nt | nt | -3%
Oc1ccc2ccccc2c1CNc1ccc(Br)cn1 | -4% | 46* | 0% | 66* | 4% | 2%
COc1ccc(C2CC(c3ccccc3)=NN2C(=O)CCC(=O)O)cc1 (configuration not stated) | 2% | -2 | -22% | -2 | 3% | 25%
COc1ccc(N2CC(NC(=O)CCc3ccccc3)CC2=O)cc1OC (configuration not stated) | nt | nt | 6% | nt | -9% | nt
CCOc1ccc(NC(=O)CCN2CCCCC2)cc1 | -6% | -2 | 5% | -10 | 4% | 0%
OC(CCN1CCOCC1)c1ccccc1 (configuration not stated) | 0% | -1 | 5% | -6 | 0% | -4%
Cc1ccc(C(=O)NNC(=S)Nc2cccc3ccccc23)s1 | -3% | 30* | 31% | 67* | 1% | 4%
Cc1ccc(S(=O)(=O)c2nc(-c3ccccc3)oc2N2CCN(c3ccccc3)CC2)cc1 | nt | nt | 8% | nt | -4% | nt
CC(=O)N/N=C(\C)c1ccc2c(c1)OCCO2 | -4% | 7 | 1% | 12 | -2% | 3%
COc1cc(C=O)ccc1Oc1nnnn1-c1ccc(C(N)=O)cc1 | -2% | -5 | 0% | -14 | -6% | 1%
COc1ccc(C2=NOC(C(=O)NCc3ccco3)C2)cc1 (configuration not stated) | 6% | 27* | 21% | 72 | -19% | 0%
Cc1ccc(-c2n[nH]c(=S)n2/N=C/c2ccc(C(=O)O)cc2)cc1 | -16% | -3 | 4% | -5 | ? | ?
N#Cc1nc(-c2ccccc2)oc1NCC1CCCO1 (configuration not stated) | 2% | 14 | -8% | 34 | -7% | -1%
CC1(C)CCC[C@@](C)([C@H]2CC[C@]3(C)[C@@H]2[C@H](O)CC2[C@@]4(C)CC[C@H](O)C(C)(C)[C@@H]4[C@@H](O)C[C@]23C)O1 (some centres not stated) | nt | -7 | nt | -25 | nt | 3%
